Pf growth 96h = inhibits malaria parasite growth, 96 h; P. falciparum luciferase reporter growth, 96 h; Potency, µM (titrated, usually from 28.7 µM), hits mostly inhibitors; 320,000 tested, 6.9% active; AID 504834
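96 h incubation, 37 C, 5% CO2, of luciferase-reporter P. falciparum-infected RBCs (2% hematocrit, 0.05% parasitemia final) with test compounds; endpoint luminescence.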
Sm TGR inh = S. mansoni TGR enzyme inhibition. Q962Y6. purified TGR, DTNB reduction, TNB absorbance 405 nm. Potency, µM (highest dose often 114 µM), actives largely listed as inhibitors. 360,000 tested, 3% active; further: nearly all actives have a fitted effect of over 60% in size
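First, TGR (20 nM dispensed) and NADPH were mixed with compound. Second, a 15 min room-temperature incubation followed. Third, further NADPH and then DTNB were added to start the reaction. Finally, TNB absorbance was monitored kinetically.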
NS1 function inh = influenza NS1 inhibition | 270,000 tested, 0.4% active | AID 2326 | Potency, µM (highest dose often 46.1 µM); calls by dose curve; further: actives are rising curves; nearly all actives have a fitted effect of over 50% in size
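Read-out: OD600 growth recovery of NS1-expressing budding yeast. Cells grown overnight at 30C in -URA glucose medium, washed, resuspended and diluted 1:100 in 2% galactose assay medium, pH 6.0. Same strain lacking NS1 served as positive control.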
Cycloheximide cs = affects cycloheximide protein synthesis inhibition readout, counter-screen; cell reporter, cycloheximide protein synthesis inhibition counterscreen; max response, %; 300,000 tested, 12% active; in the data active means max response mostly above about 13%, no sharp cut-off; inactive means mostly below about 14%; further: read at 38.3 µM for the half of the compounds with a filed dose
Pf growth 48h = inhibits P. falciparum growth in the first generation, 48 h | P. falciparum luciferase growth in erythrocytes, 48 h | Potency, µM (titrated, usually from 28.7 µM), actives largely listed as inhibitors | 310,000 tested, 5.9% active | AID 504832
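Parasite viability was followed by luminescence of a genomically integrated firefly luciferase. Cultures held 0.1% parasitemia at 2% hematocrit (final), incubated under 5% CO2 at 37 C.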
Shiga toxin inh = blocks Shiga toxin action in Vero cells; Vero cells, Shiga toxin protein synthesis inhibition reporter; inhibition, % at 38.7 µM; 290,000 tested, 9.2% active; in the data active means inhibition mostly above about 28%, no sharp cut-off; inactive means mostly below about 43%
A number is an active result; . = inactive; ? = inconclusive; / = no result shown; + = active, no number; [ ] = remark or other dose. Compounds with a hit are over-represented: about 21% of the library has one in this group of screens. Unless noted, the call rests on the fitted dose curve; in most records, active means well fitted curve in the direction sought with a large enough effect; inconclusive means small, poorly fitted or top-dose-only effect, or another doubt; inactive means no such curve, though single readings can be large; an effect the other way counts as inactive or inconclusive.

SMILES | Pf growth 96h | Sm TGR inh | NS1 function inh | Cycloheximide cs | Pf growth 48h | Shiga toxin inh
O=C1c2ccccc2-c2ccc(NC(=O)[C@H]3CCCC[C@@H]3C(=O)O)cc21 | / | / | . | / | / | /
CC(=O)c1ccc(NC(=O)CCCC(=O)c2ccccc2)cc1 | . | . | . | . | . | .
CC(=O)c1cccc(CN2CCN(Cc3ccc(C)cc3)C(CCO)C2)c1 (stereo not given) | . | . | . | . | . | .
O=C(Nc1ccc(N=Nc2ccccc2)cc1)c1ccc(Cl)cc1Cl | . | . | . | . | . | .
COc1ccc(OCC(=O)N/N=C/c2cccn2-c2cccc(C(=O)O)c2)cc1 | . | . | / | / | . | /
COc1cccc2c1C(=O)c1c(O)c3c(c(O)c1C2=O)C[C@@](O)(C(=O)CO)C[C@@H]3O[C@H]1C[C@H](N)[C@H](OC2CCCCO2)[C@H](C)O1 (stereo not given in full) | 4.3µM | / | / | / | 3.8µM | /
O=C(Cc1cccs1)Nc1nc(-c2ccccc2)cs1 | . | . | . | . | / | .
COc1cc2c(cc1OC)N1C(=O)CC(OCC(=O)O)C3C4CC5(CCN5C(=O)C4=O)C2C31 (stereo not given) | . | . | . | . | 12µM | .
O=C(COc1ccc(-n2ccnc2)cc1)Nc1cccc(Cl)c1 | ? | . | / | . | . | .
COc1ccc(-c2c([C@H]3[C@H]4C=CC[C@@H](C)[C@@H]4C(=O)N3Cc3ccccc3)ccc3ccccc23)cc1 | 9.3µM | . | . | . | 7.4µM | .
C/C=C/C(=O)Nc1cccc(C2=NOC3(C2)C[C@@H](C(N)=O)N(C(=O)/C(C)=C/C)C3)c1 (stereo not given in full) | ? | . | . | . | . | .
CCOC(=O)C1(Cc2ccccc2)CCCN(Cc2cnn(CC)c2)C1 (stereo not given) | . | . | . | . | . | .
Cc1c(C(=O)NCc2cccnc2)oc2ccc(S(=O)(=O)N3CCCC(C)C3)cc12 (stereo not given) | 5.9µM | . | . | . | ? | .
COc1ccc2oc(C(=O)OCC(=O)NCc3ccco3)c(C)c2c1 | . | . | / | / | . | /
COCc1cc(C)nc2sc(C(=O)Nc3nccs3)c(N)c12 | . | . | . | 41.9 | / | .
COCC(=O)Nc1nc(-c2ccc(C)cc2)c(C)s1 | . | . | . | 13 | . | 35
C=CCN1CC[C@]23c4c5ccc(O)c4O[C@@H]2/C(=N/N=C2\CC[C@@]4(O)C6Cc7ccc(O)c8c7[C@@]4(CCN6CC=C)[C@@H]2O8)CC[C@@]3(O)C1C5 | / | / | . | / | / | /
CCCN1CCN(C(=O)Cn2cnc3ccc(S(=O)(=O)N4CCC(C)CC4)cc3c2=O)CC1 | ? | . | / | . | . | .
COc1ccccc1-c1nc2c3ccccc3nc(=S)n2[nH]1 | 1.47µM | . | . | . | 4.65µM | .
N#Cc1ccc(N2Cc3ccccc3C2=NC(=O)c2cccs2)cc1 | . | . | . | 38 | . | +
COc1ccc(-n2cc(CN(C)C(C)c3ccncn3)c(-c3cccc(F)c3)n2)cc1 (stereo not given) | . | . | . | . | 10µM | .
NC(=O)c1cc(-c2ccccc2)nc(N2CCOCC2)n1 | . | . | . | . | ? | .
CN(Cc1ccccc1)C(=O)CN1C(=O)c2ccccc2C1=O | . | . | . | . | . | /
Cc1noc(C)c1-c1ccc2ncnc(NCc3ccc(Br)cc3)c2c1 | / | / | / | . | / | .
CC1CC(C)CN(S(=O)(=O)c2ccc3c(c2)oc(=O)n3CC(=O)NCc2cccnc2)C1 (stereo not given) | 10µM | . | . | . | ? | .
SMILES | Pf growth 96h | Sm TGR inh | NS1 function inh | Cycloheximide cs | Pf growth 48h | Shiga toxin inh
Cc1cc(C)cc(NC(=O)Nc2cccs2)c1 | / | . | / | / | / | /
O=C(CC(c1ccco1)C1CCCCC1=O)c1ccccc1 (stereo not given) | / | . | . | . | . | .
CC(C)Cc1nnc(NC(=O)c2cc(S(=O)(=O)N(C)C)ccc2N2CCCC2)s1 | . | . | . | . | . | .
COc1ccc(-c2ccoc2)cc1[C@H]1[C@H]2C=CC[C@@H](C)[C@@H]2C(=O)N1Cc1ccccc1 | ? | ? | . | . | 10µM | .
CCOP(=O)(c1ccccc1)c1nc(-c2ccccc2C)oc1N1CCCCC1 (stereo not given) | . | . | . | . | 13.1µM | .
O=C(NC1CCCC1)C(c1ccccn1)N(Cc1ccccc1F)C(=O)c1csnn1 (stereo not given) | . | . | . | . | ? | .
CCN(CCCNC(=O)c1cc2c(=O)[nH]c3ccccc3c2s1)c1ccccc1 | / | . | / | / | / | /
CC(=O)OCC[C@H](NS(=O)(=O)OCC(Cl)(Cl)Cl)c1ccccc1 | ? | . | . | . | . | .
COc1ccc(/C=C2\Oc3cc(OC(=O)N4CCOCC4)ccc3C2=O)cc1 | ? | . | . | . | ? | .
NCCc1nc(-c2nc(C(=O)O)cs2)cs1 | / | / | . | / | / | /
O=C(OCC(=O)c1c[nH]c2ccccc12)c1cccc([N+](=O)[O-])c1 | 13µM | . | / | / | 8.3µM | /
O=c1c2sccc2nc(SCc2cc(=O)n3cc(Br)ccc3n2)n1Cc1ccccn1 | ? | . | / | 26.4 | . | 93.0
O=C(c1ccc2ccccc2c1)N1CCc2ccccc21 | ? | . | . | 37 | . | .
Cc1cccc(NC(=O)C(NS(=O)(=O)c2ccc3c(c2)oc(=O)n3C)C(C)C)c1 (stereo not given) | / | . | / | / | / | /
CCOc1ccc(NC(=O)CCNS(=O)(=O)c2ccc3c(c2)CCCC(=O)N3)cc1 | / | . | / | / | / | /
CCOC(=O)c1[nH]c(C)c(C(=O)NCCC2=CCCCC2)c1C | 5.2µM | . | . | . | . | .
Cc1cc(Cl)ccc1OC(C)C(=O)O (stereo not given) | . | . | . | . | . | .
O=C(NCc1ccccc1Cl)c1cccc(OC2CCN(C(=O)C3CC3)CC2)c1 | 8.3µM | ? | . | . | . | .
CCCCNC(=O)CCn1c(=O)c2ccccc2n(Cc2ccc(F)cc2)c1=O | . | . | . | . | . | .
CCn1c(N)c(C(=O)Nc2ccccc2C(=O)OC)sc1=S | 13µM | . | . | . | . | .
COc1ccccc1C(=O)Nc1ccnn1C1CCN(C(=O)C2CCOC2)CC1 (stereo not given) | . | . | . | 13 | . | .
CC(=O)OCC(=O)Nc1ccc(N=Nc2ccccc2)cc1 | . | . | . | 38 | . | .
CN(C)c1ccc(CNC(=O)CN2C(=O)CCn3nc(-c4cn(C)c5ccccc45)cc32)cc1 | / | . | / | / | / | /
CCCCC(=O)OCC(=O)Nc1cccc(S(=O)(=O)NC2=NCCCCC2)c1 | .[5.75 µM] | . | / | . | ? | .
CCc1ccc(C(CNC(=O)c2ccc3c(=O)n(-c4ccccc4F)c(=S)[nH]c3c2)N(C)C)cc1 (stereo not given) | ? | . | / | . | 13.1µM | .
SMILES | Pf growth 96h | Sm TGR inh | NS1 function inh | Cycloheximide cs | Pf growth 48h | Shiga toxin inh
O=C(O)c1ccc(/C=N/NC(=O)C(O)(c2ccccc2)c2ccccc2)cc1 | . | . | . | . | . | .
CCOc1ccccc1NC(=O)CN1CCCCCC1 | . | . | . | . | . | .
Cc1cc(O)c(S(=O)(=O)c2ccccc2)c(C)c1NS(=O)(=O)c1ccccc1 | . | . | . | . | ? | .
COc1ccc(C(=O)Nc2ccc(C(=O)OCc3cc(=O)n4nc(C5CC5)sc4n3)cc2)cc1 | / | . | / | / | / | /
Cc1ccc(CSc2ncnc3c2cnn3Cc2ccccc2)cc1 | / | . | . | . | . | .
COc1ccc(CCNC(=O)c2n[nH]c3ccccc23)cc1 | . | . | / | 47 | . | 45
Cc1ccc(CN2CCC(Oc3cccc(C(=O)N(C)CCN(C)C)c3)CC2)cc1C | . | ? | . | . | 9.3µM | /
O=C(CCC1CCCC1)Nc1ccc([N+](=O)[O-])cn1 | . | . | . | 35 | . | 54
CC1OC(OC2CCC3(C)C(CCC4C3CC(O)C3(C)C(C5=CC(=O)OC5)CCC43O)C2)CC(O)C1OC1CC(O)C(OC2CC(O)C(OC3OC(CO)C(O)C(O)C3O)C(C)O2)C(C)O1 (stereo not given) | ? | / | / | . | . | .
O=C(Nc1ccc(SC(F)F)cc1)c1ccc2nccnc2c1 | ? | . | . | 46 | . | 41
CCOc1ccc(C(=O)N2CCCC(c3nc(-c4cccs4)no3)C2)cc1 (stereo not given) | . | . | . | 28 | . | 33
Cc1ccc(C)c(Nc2c(F)c(F)c(F)c(F)c2C(=O)O)c1 | ? | . | / | . | . | .
CC(C)(C)c1ccc(C(=O)Nc2ccc([N+](=O)[O-])cn2)cc1 | . | . | . | 58 | . | 76
Cc1cccc(C)c1NC(=O)Cn1c(=O)n(Cc2ccccc2)c(=O)c2c(C)c(C(=O)N(C)C)sc21 | / | . | / | / | / | /
Cc1ccc(Cl)cc1N1CCN(S(=O)(=O)c2cn(C)cn2)CC1 | ? | . | . | . | . | .
CC(C)(C)NC(=O)Cn1c(=O)oc2cc(S(=O)(=O)N3CCc4ccccc43)ccc21 | 1.47µM | . | ? | . | / | .
